This is an account of results in PubChem BioAssay (NCATS).

The nature of experiment [1]: Drug repurposing screens with cells derived from glioblastoma tumor samples (AID 1345199). Also: nearly all actives have a fitted effect of over 40% in size. Conditions: GBM patient neurospheres viability, ATP luminescence, 48 h. In outline: (§1)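 Primary testing used CD133+ neurospheres from four GBM patients, seven concentrations, 48 h exposure and ATP-based viability; confirmation added three slower-growing patient lines.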
The next experiment has as its system astro (control astrocytes). Described as above. Conditions: viability, ATP luminescence, 48 h; series mostly up to 45.9 µM. In outline: as §1
Setting [2] is: at 45.9 µM (top of the series), tumour line B.
[3] abbreviates: at 45.9 µM (top of the series), tumour line D.
Where [4] appears, read: at 46 µM (top of the series), tumour line A.
Setting [5] is: at 46.1 µM (top of the series), tumour line C.

Records with an inconclusive call do not appear. Values without a mark were called inactive. Calls of active or inactive are those of the source. Calls follow the shape of the dose curve; as a rule, active = well fitted inhibition curve with a large enough effect; inconclusive = small, poorly fitted or top-dose-only effect; inactive = flat fitted curve, though single readings scatter.
% is scaled to controls: 0 for no effect and ±100 for the full control effect; potency is read from the fitted curve at half-maximal effect.

For `C[C@@H]1O[C@@H]1P(=O)(O)O`, the activity, negative = cell killing is -9.49% in experiment [1] (setting [2]), -16.5% in experiment [1] (setting [3]), -24.5% in experiment [1] (setting [4]) and -7.45% in experiment [1] (setting [5]). The Potency result in the experiment with astro is “inactive”.
As for `NC(=O)C1c2ccccc2CCc2ccccc21`, the activity, negative = cell killing in experiment [1] (setting [2]) is 4.21%; in experiment [1] (setting [3]), -18.6%; in experiment [1] (setting [4]) it was -34%; in experiment [1] (setting [5]) it was -17.6%. Also, in the experiment on astro, the Potency result was “inactive”.
As for `Cn1cc(NC(=O)c2cc(NC(=O)c3cc(NC=O)cn3C)cn2C)cc1C(=O)NCCC(=N)N`, the activity, negative = cell killing in experiment [1] (setting [2]) was -15.1%; in experiment [1] (setting [3]), -11.2%; in experiment [1] (setting [4]), -20.5%; in experiment [1] (setting [5]), -26.2%. The Potency entry with astro was “inactive”.
For `CC(C)[C@@H](N)C(=O)O`, the activity, negative = cell killing in experiment [1] (setting [2]) is -4.72%; in experiment [1] (setting [3]) it was -10.1%; in experiment [1] (setting [4]), -15.5%; in experiment [1] (setting [5]) it was -0.187%. Moreover, the Potency entry in the experiment with astro is “inactive”.
In the case of `COC(=O)[C@@H](N)CS`, the activity, negative = cell killing in experiment [1] (setting [2]) was 4.89%; in experiment [1] (setting [3]), -8.33%; in experiment [1] (setting [4]) it was -26.1%; in experiment [1] (setting [5]) it was 4.09%. Besides, in the experiment with astro, the Potency entry was “inactive”.
For `CCCCCCCCCCCCOCCCN`, the activity, negative = cell killing is -9.11% in experiment [1] (setting [2]), 2.93% in experiment [1] (setting [3]), -39.4% in experiment [1] (setting [4]) and -14.6% in experiment [1] (setting [5]). Further, the Potency result with astro is “inactive”.
The corresponding values for `NC[C@@H]1O[C@H](O[C@H]2[C@@H](O)[C@H](O[C@@H]3[C@@H](O)[C@H](N)C[C@H](N)[C@H]3O[C@H]3O[C@H](CO)[C@@H](O)[C@H](O)[C@H]3N)O[C@@H]2CO)[C@H](N)[C@@H](O)[C@@H]1O` are -4.51%, -15.7%, -10.6%, -32.1% and “inactive”.
As to `CCCCCCCCCCCCCCCC(=O)OC[C@H](COP(=O)([O-])OCC[N+](C)(C)C)OC(=O)CCCCCCCCCCCCCCC`, the activity, negative = cell killing is -12.1% in experiment [1] (setting [2]), -1.49% in experiment [1] (setting [3]), -32.2% in experiment [1] (setting [4]) and -17.2% in experiment [1] (setting [5]). Besides, the Potency entry in the experiment on astro is “inactive”.
For the compound `CCCCO`, the activity, negative = cell killing was -10.8% in experiment [1] (setting [2]), 1.03% in experiment [1] (setting [3]), -9.11% in experiment [1] (setting [4]) and 6.27% in experiment [1] (setting [5]). Further, the Potency entry with astro was “inactive”.
Turning to `CCCCCCOC(=O)c1cccnc1`, the activity, negative = cell killing in experiment [1] (setting [2]) was 14.4%; in experiment [1] (setting [3]), 7.42%; in experiment [1] (setting [4]), -5.32%; in experiment [1] (setting [5]), 1.85%. For the same compound, the Potency entry with astro is “inactive”.
Regarding `CC1(C)[C@H]2CC[C@]1(C)[C@H](O)C2`, the activity, negative = cell killing was -3.63% in experiment [1] (setting [2]), -3.69% in experiment [1] (setting [3]), -22.7% in experiment [1] (setting [4]) and -20.6% in experiment [1] (setting [5]). Further, in the experiment with astro, the Potency entry was “inactive”.
For the compound `C[C@@H]1O[C@@H](OC[C@H]2O[C@@H](Oc3c(-c4ccc(OCCO)c(OCCO)c4)oc4cc(OCCO)cc(O)c4c3=O)[C@H](O)[C@@H](O)[C@@H]2O)[C@H](O)[C@H](O)[C@H]1O`, the activity, negative = cell killing in experiment [1] (setting [2]) is -5.23%; in experiment [1] (setting [3]), -14.3%; in experiment [1] (setting [4]), -13.8%; in experiment [1] (setting [5]) it was -13.8%. Also, in the experiment on astro, the Potency result is “inactive”.
With `O=C(O)/C=C/c1ccccc1`, the activity, negative = cell killing is -13.6% in experiment [1] (setting [2]), 12.4% in experiment [1] (setting [3]), -20.1% in experiment [1] (setting [4]) and 7.51% in experiment [1] (setting [5]). In addition, the Potency entry in the experiment on astro was “inactive”.
With `C=CCOc1ccc(CC(=O)O)cc1Cl`, the activity, negative = cell killing in experiment [1] (setting [2]) is 0.88%; in experiment [1] (setting [3]), 1.11%; in experiment [1] (setting [4]) it was -23%; in experiment [1] (setting [5]) it was 0.211%. In addition, the Potency result with astro is “inactive”.
With `FC(F)OC(Cl)C(F)(F)F` (stereo not given), the activity, negative = cell killing is -4.99% in experiment [1] (setting [2]), -20.2% in experiment [1] (setting [3]), -34.3% in experiment [1] (setting [4]) and -9.7% in experiment [1] (setting [5]). Besides, the Potency result in the experiment on astro was “inactive”.
On to `COc1ccc([C@@H]2CC(=O)c3c(O)cc(O[C@@H]4O[C@H](CO[C@@H]5O[C@@H](C)[C@H](O)[C@@H](O)[C@H]5O)[C@@H](O)[C@H](O)[C@H]4O)cc3O2)cc1O`, for which the activity, negative = cell killing is -7.12% in experiment [1] (at 20 µM (top of the series), tumour line C); -4.88% in experiment [1] (at 21.2 µM (top of the series), tumour line B); -12.7% in experiment [1] (at 21.2 µM (top of the series), tumour line D); -11.4% in experiment [1] (at 21.3 µM (top of the series), tumour line A). The Potency entry in the experiment on astro is “inactive”.
As for `Cc1c(O)c(=O)ccn1C`, the activity, negative = cell killing in experiment [1] (setting [2]) was -9.32%; in experiment [1] (setting [3]), -8.06%; in experiment [1] (setting [4]) it was -29.8%; in experiment [1] (setting [5]), -25.3%. Besides, in the experiment on astro, the Potency entry is “inactive”.
The corresponding values for `OCC1(CO)COC(C(Cl)(Cl)Cl)OC1` are -8.7%, -7.18%, -26.1%, -4.39% and “inactive”.
`CC1(C)S[C@@H]2[C@H](N3C(=O)C(c4ccccc4)NC3(C)C)C(=O)N2[C@H]1C(=O)O` (stereo not given in full): the activity, negative = cell killing in experiment [1] (setting [2]) was -8.88%; in experiment [1] (setting [3]) it was -1.4%; in experiment [1] (setting [4]) it was -5.42%; in experiment [1] (setting [5]) it was -5.2%. The Potency result with astro was “inactive”.
`CC(C)(C)NCC(O)CSc1nc(-c2ccc(C(N)=O)s2)cs1` (stereo not given): the activity, negative = cell killing was -20.2% in experiment [1] (setting [2]), -9.92% in experiment [1] (setting [3]) and -12.2% in experiment [1] (setting [5]). Also, in experiment [1] (tumour line A), the Potency is 17.8 µM (active). In addition, the Potency entry with astro is “inactive”.
For `CCCCCCCCCCCC(=O)OCC(O)CO` (stereo not given), the activity, negative = cell killing in experiment [1] (setting [2]) is -6.19%; in experiment [1] (setting [3]) it was -1.8%; in experiment [1] (setting [4]) it was -27.7%; in experiment [1] (setting [5]), -2.49%. For the same compound, the Potency result in the experiment on astro is “inactive”.
